# Data: PubChem BioAssay
# Target: Torsin-1A-interacting protein 1 (Homo sapiens) (UniProt Q5JTV8)
# Experiment: LAP1 binders from COS7 cell lysate, primary screen, small-molecule microarray, 635/667 nm fluorescence (AID 1116)
# Settings: COS7-hLAP1 lysate binding, 635 nm fluorescence, higher = more signal
# Torsin-1A-interacting protein 1 (Homo sapiens), sequence (Q5JTV8 whole entry, looked up): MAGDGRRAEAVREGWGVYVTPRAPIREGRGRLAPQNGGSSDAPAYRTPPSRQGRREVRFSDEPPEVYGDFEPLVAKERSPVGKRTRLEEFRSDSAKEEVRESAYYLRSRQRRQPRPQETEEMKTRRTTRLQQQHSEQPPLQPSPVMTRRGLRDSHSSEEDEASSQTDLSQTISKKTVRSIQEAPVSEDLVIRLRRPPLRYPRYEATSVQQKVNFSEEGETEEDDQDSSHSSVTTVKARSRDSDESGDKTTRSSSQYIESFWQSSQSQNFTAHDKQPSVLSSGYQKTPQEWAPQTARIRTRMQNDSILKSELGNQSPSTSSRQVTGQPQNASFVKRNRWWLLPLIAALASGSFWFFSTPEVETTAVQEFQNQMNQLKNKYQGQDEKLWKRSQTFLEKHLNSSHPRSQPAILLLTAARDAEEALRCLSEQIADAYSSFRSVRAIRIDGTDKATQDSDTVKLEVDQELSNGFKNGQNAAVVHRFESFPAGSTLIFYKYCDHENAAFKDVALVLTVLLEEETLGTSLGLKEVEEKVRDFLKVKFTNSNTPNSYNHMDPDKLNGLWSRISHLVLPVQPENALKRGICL
row,Compound,composite z-score
1,CO[C@H]1O[C@H](CO)[C@@H](OC(=O)CCc2ccccc2)[C@@H]2OC(=O)[C@H](Cc3cccc(Br)c3)C/C=C/C[C@@H](Cc3cccc(Br)c3)C(=O)O[C@@H]12,-0.0066
2,Cc1ccc(S[C@]2(C(=O)NCCCN(C)C)CC(=O)N(C3CCCCC3)[C@@H]2c2ccc(CO)cc2I)cc1,0.123
3,COc1cccc([C@H]2N[C@H](C(=O)O)CC[C@@H]2C)c1,0.0026
4,O=C1O[C@H](c2ccccc2)[C@H](c2ccccc2)N2[C@H]1[C@@H](C(=O)NC[C@H](O)c1ccccc1)[C@]1(C(=O)Nc3ccc(C#CC4(O)CCCCCC4)cc31)[C@H]2c1ccc(OCCO)cc1,0.933
5,CCCC[C@@H]1C[C@H]1[C@@H](NC(=O)c1cccs1)c1ccc(Cl)cc1,-0.939
6,Cc1ccc(N2C(=O)c3ccccc3[C@@H](C(=O)NCC(F)(F)F)[C@@H]2c2ccc(CO)cc2)nc1,0.153
7,COCCOC(=O)N1C(=O)[C@@]2(c3cc(C#CCNC(N)=O)ccc31)[C@H](c1ccc(OCCO)cc1)N1[C@H](c3ccccc3)[C@H](c3ccccc3)OC(=O)[C@H]1[C@@H]2C(=O)Nc1nc2ccccc2s1,0.114
8,O=C1c2ccccc2[C@](Cc2ccccc2I)(C(=O)O)[C@H](c2ccc(CO)cc2)N1C1CCCCC1,1.5
